Screening data deposited in PubChem by Sanford-Burnham Center for Chemical Genomics.
Mdm2 MdmX PPI: inhibitors of human Mdm2-MdmX association, primary screen, cell-based, luminescence, split luciferase, SaOS-2, uHTS; 330,000 compounds, 3% hits; Protein Mdm4 (Homo sapiens) + E3 ubiquitin-protein ligase Mdm2 (Homo sapiens), …; SaOS-2 split-luciferase Mdm2/MdmX complementation; inhibition, % at 8 µM;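 active means inhibition of at least 50% at 8 µM in the primary screen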
TIM10 inh: growth inhibitors of isogenic TIM10 control yeast, primary screen, counter-screen for tim10-1 yeast inhibitor project, luminescence, uHTS; S. cerevisiae TIM10 strain growth, BacTiter-Glo luminescence, 24 h; AID 463195, 2010; inhibition, % at 10 µM; 330,000 compounds, 1.4% hits;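 active means inhibition of 40% or more at the single tested concentration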;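 further: wild-type TIM10 isogenic control strain grown at permissive 25 °C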
MPTP inh: mitochondrial permeability transition pore inhibitors, primary screen, biochemical, isolated mouse mitochondria, absorbance | Ca2+ swelling absorbance, 30 min | inhibition, % at 10 µM | 360,000 compounds, 1.4% hits | AID 602449, 2012;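 active means inhibition of 50% or more, scaled per plate between neutral and stimulator controls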;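 further: 0% = DMSO wells given calcium and 100% = 1 mM EGTA wells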
tim23-1 inh: growth inhibitors of tim23-1 mutant yeast, primary screen, luminescence, uHTS; S. cerevisiae tim23-1 growth, BacTiter-Glo luminescence, 24 h; 330,000 compounds, 1.3% hits; inhibition, % at 20 µM;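 active means growth inhibition of the mutant yeast at or above 50%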;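 further: temperature-sensitive mutant grown at 25 °C; plate controls were DMSO-treated mutant yeast for no effect and medium wells lacking yeast for full effect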
tim10-1 inh: growth inhibitors of tim10-1 mutant yeast, primary screen, luminescence, uHTS. 330,000 compounds, 2.2% hits. inhibition, % at 20 µM. S. cerevisiae tim10-1 ts strain growth, BacTiter-Glo, 24 h;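 active means inhibition of at least 40%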;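 further: mutant grown at 25 °C; 0% = DMSO wells with yeast and 100% = wells holding no yeast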
tim10-1 conf: growth inhibitors of tim10-1 mutant yeast, confirmation, single concentration, luminescence, S. cerevisiae. inhibition, % at 20 µM. 7,400 compounds, 56% hits. shares compounds with tim10-1 inh. S. cerevisiae tim10-1 ts strain growth, BacTiter-Glo, 24 h;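 active means inhibition of yeast growth at or above a set limit in either of two repeat tests at 20 µM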;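 further: tim10-1 mutant grown at permissive 25 °C to find synthetic lethal compounds; 0% = DMSO yeast wells and 100% = medium wells without yeast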
tim10 confirm: growth inhibitors of wild-type TIM10 yeast, confirmation, counter-screen for tim10-1 synthetic lethality project, single concentration, luminescence, S. cerevisiae; inhibition, % at 10 µM; 4,600 compounds, 63% hits; shares compounds with TIM10 inh; AID 463215, 2010; S. cerevisiae tim10 strain growth, BacTiter-Glo luminescence, 24 h;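 active means inhibition of yeast growth at or above a set limit in either of two replicates at 10 µM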;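 further: this counterscreen used the strain with wild-type TIM10; 0% = yeast with DMSO and 100% = medium wells lacking yeast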
tim23-1 conf: tim23-1 mutant yeast growth inhibitors, confirmation, luminescence, single concentration; shares compounds with tim23-1 inh; 4,400 compounds, 83% hits; AID 463218, 2010; S. cerevisiae tim23-1 growth, BacTiter-Glo luminescence, 24 h; inhibition, % at 20 µM;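 active means inhibition above about 39% in either of two replicate wells at 20 µM, limit read from the data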;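 further: temperature-sensitive tim23-1 mutant grown at 25 °C; 0% = DMSO wells with yeast and 100% = medium wells without yeast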
Numbers without * were called inactive; · = not tested or not shown. An excerpt weighted towards active compounds, which were near 6.3% of everything screened.

SMILES	Mdm2 MdmX PPI	TIM10 inh	MPTP inh	tim23-1 inh	tim10-1 inh	tim10-1 conf	tim10 confirm	tim23-1 conf
COc1ccccc1C/C(N)=N/OC(=O)COc1cccc2ccccc12	-21	74*	1	65*	58*	64*	62*	73*
CCCc1nnc(NC(=O)c2nc(S(=O)(=O)Cc3ccc(C)cc3)ncc2Cl)s1	35	7	-3	12	36	·	·	·
Cc1ccc(-c2csc3ncnc(SCC(N)=O)c23)cc1	27	7	2	-2	31	·	·	·
CCCS(=O)(=O)NC(=O)C1(C)CCCN(C(=O)c2c(C)noc2C)C1 (stereo unspecified)	·	·	1	·	·	·	·	·
CCOC(=O)c1ccc(N=Cc2nc(-c3ccccc3)oc2OC(C)=O)cc1	16	45*	1	58*	71*	55*	68*	83*
O=C(Nc1ccccc1N1CCOCC1)c1cc(=O)[nH]c2ccccc12	-18	-4	-1	2	-1	·	·	·
C[C@H]1CN([C@@H](C)CO)C(=O)CCCn2nncc2CO[C@H]1CN(C)S(=O)(=O)c1ccc(-n2cccn2)cc1	·	·	-1	·	·	·	·	·
O=C(Nc1ccc(Nc2ccccc2)cc1)c1ccc(Br)o1	-31	39	6	52*	41*	33*	·	80*
CCCCNC(=O)C1(C)CCN1C(=O)c1ccc(OC)c(F)c1 (stereo unspecified)	·	·	-1	·	·	·	·	·
CCCCN1C(=O)C(CC(=O)NCc2cccc3ccccc23)CC(C(=O)N(C(C)C)C(C)C)=C1C (stereo unspecified)	·	·	0	·	·	·	·	·
O=C(/C(=C/c1ccccc1)n1cncn1)c1ccc(Cl)cc1Cl	-16	82*	3	92*	80*	82*	-4	91*
Cn1c(O)c(/C=C2\C=NN=C2c2ccccc2)sc1=S	34	42*	8	65*	57*	42*	42*	57*
COCCNC(=O)/C(C#N)=C/c1ccccc1Br	-1	76*	-1	79*	72*	74*	68*	77*
O=C(Nc1ccc2c(c1)OCCO2)NC12CC3CC(CC(C3)C1)C2	-162	47*	11	59*	51*	43*	31	43*
S=C(NCC1CCCO1)N1CCN(c2nc(-c3ccc(Cl)cc3)cs2)CC1 (stereo unspecified)	8	40*	4	50*	51*	39*	43*	52*
CC(=O)c1c(O)c2cccc3c2n(c1=O)CCC3	9	17	0	54*	41*	30*	·	52*
Cc1cccc(C)c1NC(=O)C(C1CC1)n1c(=O)c(-c2cc3ccccc3[nH]2)nc2ccccc21 (stereo unspecified)	·	·	3	·	·	·	·	·
NC(=O)c1cccc(N=Cc2cc(Cl)cc(Cl)c2O)c1	·	·	0	·	·	·	·	·
O=C1c2ccc(Oc3cccc([N+](=O)[O-])c3)cc2C(=O)N1c1ccccn1	14	62*	2	52*	46*	54*	42*	65*
CC(=O)Oc1oc(-c2ccccc2)nc1C=Nc1ccccc1	-3	41*	-2	77*	53*	49*	44*	76*
COc1ccc(CCNC(=O)c2c(O)c3cccc4c3n(c2=O)CC4)cc1OC	24	57*	1	53*	43*	-36	30*	45*
O=C(NC(=S)N1CCN(c2c(Cl)cccc2[N+](=O)[O-])CC1)c1cccs1	28	35	1	23	24	·	·	·
N#C/C(=C\c1c(Cl)cccc1Cl)c1nc2ccccc2[nH]1	-18	48*	2	61*	63*	53*	52*	73*
